Rows were chosen to be rich in hits. Some 3.9% of all compounds tested hit in one or more screens of this group.
ALR inh = human ALR oxidase inhibition via reduced H2O2; purified ALR, DTT oxidation, H2O2 HRP-luminol luminescence; inhibition, % (test concentration not listed); hit rate 3.8% among 290,000; AID 485317;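 active means mean replicate inhibition above about 79%, with every replicate also reaching it, limit read from the data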
Target sequence (P55789 whole entry, looked up): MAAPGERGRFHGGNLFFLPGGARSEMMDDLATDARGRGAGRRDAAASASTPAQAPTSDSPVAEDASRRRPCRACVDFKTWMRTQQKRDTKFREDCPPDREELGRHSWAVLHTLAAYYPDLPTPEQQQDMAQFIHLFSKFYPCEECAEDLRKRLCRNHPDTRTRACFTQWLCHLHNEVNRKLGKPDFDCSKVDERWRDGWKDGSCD
N-glyco inh = blocks N-linked glycosylation in D54 reporter cells; D54 ERlucT glycosylation luciferase reporter, 24 h; percent of 100 nM tunicamycin response; reporter increase, % at 12.5 µM; hit rate 0.23% among 360,000;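 active means mean luciferase reporter signal, scaled so untreated is 0 and the glycosylation-blocking control 100, at or above a set limit in every replicate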;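 further: luciferase carries N-glycosylation sites so blocking glycosylation raises the light; 0% = median of neutral control wells and 100% = median of 100 nM tunicamycin wells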
CASP6 VEID inh = inhibitors of human caspase-6. AID 686996. purified caspase-6, Z-VEID-R110 cleavage fluorescence. inhibition, % at 12.5 µM. hit rate 0.53% among 350,000;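 active means mean inhibition across replicates at least about 35%, with every replicate also reaching that limit, limit read from the data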;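 further: 0% = median of neutral control wells and 100% = no fluorescence left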
Target sequence (P55212 24-179 limits assumed): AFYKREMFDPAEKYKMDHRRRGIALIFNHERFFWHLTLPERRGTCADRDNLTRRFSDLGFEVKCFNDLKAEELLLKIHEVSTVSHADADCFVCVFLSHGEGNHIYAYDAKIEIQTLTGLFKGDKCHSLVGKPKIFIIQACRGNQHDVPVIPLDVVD
Target sequence (P55212 194-293 limits assumed): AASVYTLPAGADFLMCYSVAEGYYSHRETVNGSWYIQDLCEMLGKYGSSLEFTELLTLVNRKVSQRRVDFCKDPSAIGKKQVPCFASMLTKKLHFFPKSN
CDK5 inh = blocks human CDK5/p35 kinase activity; Q00535+Q15078; Recombinant CDK5/p35, ADP-Glo luminescence, 60 min; inhibition, % at 10 µM; hit rate 0.01% among 330,000; AID 488839;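 active means highest replicate inhibition of at least 50% and at least 75% of replicates reaching 50%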;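 further: plate controls were DMSO neutral control for no effect and GW8510 at 10 µM for full effect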
Mot1-301 SUMO = inhibitors of SUMOylation pathway: yeast Mot1-301 growth rescue; S. cerevisiae Mot1-301 growth rescue, ATP luminescence, 38.5C; percent above DMSO median, 100 means doubled; growth rescue, % at 18.8 µM; hit rate 1% among 320,000; AID 2716;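 active means every valid replicate shows activation above 250% relative to neutral control wells; inactive means the rest, any valid replicate at or below 250%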;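 further: OY570 slx delta 5 strain wells were the positive control but not used for scaling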
NSD2 inh = inhibitors of human histone methyltransferase NSD2; O96028; NSD2 peptide methylation, AlphaScreen, 120 min; inhibition, % at 12.5 µM; hit rate 0.54% among 310,000; AID 743445; in the data active means inhibition above about 50%
AlphaScreen art = interferes with AlphaScreen signal, flagging NSD2 false positives; AC35, µM (highest dose often 10 µM), for the others: at the top dose activity change, negative = signal loss; hit rate 9.4% among 1,500; shares compounds with NSD2 inh; AlphaScreen artifact counterscreen, preloaded methylated H4 peptide; call rule not given here
Numbers without * were called inactive; / = not tested or not shown; + = active, no number.

SMILES | ALR inh | N-glyco inh | CASP6 VEID inh | CDK5 inh | Mot1-301 SUMO | NSD2 inh | AlphaScreen art
CCOC(=O)C1=C(COC(=O)c2ccc([N+](=O)[O-])s2)NC(=O)NC1C (configuration not stated) | -12 | 6 | 89* | -1 | 7 | 104* | 0%
CCNC1CCC(Nc2ccnc3cc(Cl)ccc23)CC1 (configuration not stated) | / | 3 | -9 | 0 | / | 89* | -5%
COC1=C(c2ccccc2)C(=O)c2ccccc2C1=O | -60 | 4 | / | 1 | -40 | 81* | -1%
COc1ccc(-c2csc(NC(=O)CSc3nnc4c(C)cc5ccccc5n34)n2)cc1 | / | / | / | / | / | 6 | /
O=C(C[C@@H]1C[C@@H]2c3cc(NS(=O)(=O)c4ccc(F)cc4)ccc3O[C@@H]2[C@@H](CO)O1)NCc1cc(F)ccc1F | / | / | -3 | / | / | / | /
CCc1sc(C(=O)Nc2nc(C)cs2)cc1C | / | -11 | 1 | 1 | / | 51* | -6%
CC(=O)Nc1ccc(Sc2ccccc2C(=O)O)cn1 | / | 2 | 7 | 0 | -5 | 73* | -4%
O=C(NNC(=O)c1cccs1)c1ccc(Cl)c([N+](=O)[O-])c1 | 2 | 1 | 1 | 0 | 10 | 54* | -6%
COC1=C(Nc2ccc(OC)cc2)C(=O)c2ccccc2C1=O | 26 | -3 | / | -4 | 256 | 66* | 5.5µM*
Clc1ccc(-c2cn3cc(Cl)ccc3n2)cc1 | 0 | -17 | 0 | 0 | 528 | -3 | /
COC(=O)c1sc(S(=O)(=O)Nc2ccc(C)c(C)c2)c(C(=O)OC)c1C | -5 | -5 | -1 | -1 | 441 | 50* | 0%
c1ccc(CCn2nnc3ccccc32)cc1 | -6 | -1 | 0 | -1 | 226 | 3 | /
COc1ccc(CNC(=O)CCCN2C(=O)NC3(CCCC3)C2=O)cc1 | -2 | 3 | -3 | 1 | -3 | 58* | -5%
COCCNC(=O)C[C@@H]1CC[C@H]2[C@@H](COC[C@H](O)CN2C(=O)c2cc(Cl)cc(Cl)c2)O1 | / | / | 13 | / | / | / | /
C[C@H]1CN([C@@H](C)CO)C(=O)c2cc(C#Cc3ccccc3F)cnc2O[C@H]1CN(C)C(=O)C1CCC1 | / | / | -2 | / | / | / | /
O=C(C[C@@H]1C=C[C@H](NC(=O)Nc2cc(F)ccc2F)[C@@H](CO)O1)Nc1ccc(-c2ccccc2)cc1 | / | / | 0 | / | / | / | /
CCCNC(=O)C[C@@H]1C[C@H]2c3cc(NC(=O)NC4CCCCC4)ccc3O[C@H]2[C@H](CO)O1 | / | / | 11 | / | / | / | /
CC(=N)c1c(O)c2ccccc2oc1=O | -1 | 4 | 0 | -1 | -8 | 2 | /
C[C@H]1CN([C@@H](C)CO)C(=O)c2ccccc2-c2ccccc2CO[C@@H]1CN(C)C(=O)Nc1cccc(C(F)(F)F)c1 | / | / | 0 | / | / | / | /
O=C(C[C@@H]1CC[C@H]2[C@@H](COC[C@H](O)CN2Cc2cccc(F)c2)O1)NCCc1ccncc1 | / | / | 2 | / | / | / | /
COc1ccc(C(=O)C(OC(=O)c2ccc(C)c(NC(C)=O)c2)c2ccccc2)cc1 (configuration not stated) | -29 | -1 | / | -2 | -1 | 50* | -5%
CN(c1ccccc1)c1ncnc2c1ncn2C | / | 1 | -4 | -2 | / | 122* | -4%
CCC(CC)c1nnc(NC(=O)CCS(=O)(=O)Cc2ccccc2)s1 | -16 | -11 | -2 | 1 | 2 | 61* | -1%
CC(/C=C/C(=O)c1ccc(C)cc1)=C\c1ccccc1 | -16 | 6 | / | -1 | 2 | -3 | /
COc1ccc2c(C#N)c3ccccn3c2c1 | 25 | -1 | 62* | 1 | 0 | 52* | 9%
SMILES | ALR inh | N-glyco inh | CASP6 VEID inh | CDK5 inh | Mot1-301 SUMO | NSD2 inh | AlphaScreen art
Nc1cc(=O)[nH]c(SCc2ccc(Cl)cc2)n1 | -1 | 2 | / | 2 | -3 | 1 | /
COC(=O)C[C@@H]1CC[C@H]2[C@H](COc3ccc(NS(=O)(=O)c4ccc(C)cc4)cc3C(=O)N2C)O1 | / | / | -4 | / | / | / | /
COc1ccc(-n2c(CCc3ccccc3)n[nH]c2=S)cc1 | 10 | 2 | 0 | -2 | -7 | 2 | /
Nc1ccc2c(c1)C(=O)C(=O)c1ccccc1-2 | 33 | -19 | / | 2 | 91 | 112* | -8%
O=C(O)c1ccc2nc(-c3ccco3)c(-c3ccco3)nc2c1 | / | 3 | 72* | -3 | / | 186* | -8%
CCCC#Cc1cnc2c(c1)C(=O)N([C@@H](C)CO)C[C@@H](C)[C@@H](CN(C)Cc1ccncc1)O2 | / | / | -7 | / | / | / | /
CCCc1cc(=O)n(-c2nc3ccccc3s2)[nH]1 | 0 | -1 | 19 | 1 | -11 | 79* | 1%
CC1=NN(c2cccc(C(=O)O)c2)C(=O)/C1=C\C=C\c1ccco1 | 83* | 3 | / | -1 | 14 | + | 7.2µM*
COc1ccc(NC(=O)Nc2ccc3c(c2)CC(=O)N([C@H](C)CO)C[C@@H](C)[C@H](CN(C)C(=O)Nc2ccc(F)cc2)O3)cc1 | / | / | -1 | / | / | / | /
NC(=O)C1CCN(C2=C(NS(=O)(=O)c3ccc(Cl)cc3)C(=O)c3ccccc3C2=O)CC1 | / | 6 | 8 | 0 | -9 | 77* | -4%
O=C(O)c1ccccc1NS(=O)(=O)c1ccc2ccccc2c1 | -7 | 1 | 8 | 0 | 60 | 52* | -1%
O=C(Nc1cc(F)ccc1F)N[C@H]1C=C[C@@H](CC(=O)N2CCc3ccccc3C2)O[C@@H]1CO | / | / | 0 | / | / | / | /
C[C@@H]1CN([C@H](C)CO)C(=O)c2cc(C#Cc3ccccc3F)cnc2O[C@@H]1CN(C)S(C)(=O)=O | / | / | -1 | / | / | / | /
CC1=C/C(=C(\c2cc(C)c(O)c(Br)c2)c2ccccc2S(=O)(=O)O)C=C(Br)C1=O | / | -7 | 8 | 14 | -43 | 50* | 7.8µM*
CC(C)c1ccc(NC(=S)N2CCCC(c3ccc(F)cc3)=N2)cc1 | -17 | 0 | 1 | 0 | -8 | 60* | 0%
O=C1CN(C(=O)COC(=O)c2ccccc2O)c2ccccc2N1 | -2 | 4 | -2 | -1 | 208 | 0 | /
C[C@@H]1CN([C@@H](C)CO)C(=O)c2cc(NC(=O)Nc3ccccc3)ccc2O[C@H]1CN(C)S(=O)(=O)c1cn(C)cn1 | / | / | 4 | / | / | / | /
O=C(CSc1nnc2ccccn12)NNC(=O)c1ccccc1 | -3 | 0 | 0 | 0 | 6 | -3 | /
Cc1noc(C)c1NC(=O)Nc1ccc2c(c1)C(=O)N([C@@H](C)CO)C[C@@H](C)[C@@H](CN(C)C(=O)C1CCCCC1)OCCCC[C@@H](C)O2 | / | / | 3 | / | / | / | /
CCN(CC)CCNC(=O)/C(=C\c1cccn1C)NC(=O)c1cccs1 | 11 | 0 | -6 | -1 | -8 | 55* | -4%
COc1ccccc1C#Cc1cnc2c(c1)C(=O)N([C@H](C)CO)C[C@H](C)[C@@H](CN(C)C(=O)CC1CC1)O2 | / | / | 0 | / | / | / | /
O=S(=O)(N[C@H]1CC[C@H](CCn2cc(C3(O)CCCC3)nn2)O[C@@H]1CO)c1ccc(Cl)cc1 | / | / | 2 | / | / | / | /
CO[C@H]1CN(C)C(=O)c2cc(NC(=O)c3ccno3)ccc2OC[C@@H](C)NC[C@H]1C | / | / | -2 | / | / | / | /

From PubChem BioAssay
